Test results from PubChem BioAssay (NCATS).
Inconclusive results are not listed. Calls of active or inactive are those of the source. Unless noted, the call rests on the fitted dose curve.

What was measured:
[1] = Primary qHTS for inhibitors of nuclear receptor binding SET domain protein 2 (NSD2) in an isogenic RCH-ACV NSD2 p.E1099K mutant (9B) (AID 1645876; active means well fitted inhibition curve with a large enough effect; further: nearly all actives have a fitted effect of over 70% in size)
[2] = qHTS drug screen for cell cycle checkpoint inhibitors in PARPi-resistant BRCA-mutant ovarian cancer cell lines. (AID 1963452); settings: PEO1/OlaR viability, CellTiter-Glo luminescence, 96 h; for Z-AUC: stronger effect = lower value
Method in brief: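 PEO1, PEO4 and PEO1/OlaR ovarian cancer cells, 600 per well, exposed 96 h at 37C to a dilution series. Viability read by CellTiter-Glo luminescence, normalized to DMSO and empty wells; activity summarized as Z-AUC.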
Potency means the concentration at half of the fitted maximal effect.

Compound: COC(=O)[C@]12CCC(C)(C)C[C@H]1[C@H]1C(=O)C=C3[C@@]4(C)C=C(C#N)C(=O)C(C)(C)[C@@H]4CC[C@@]3(C)[C@]1(C)CC2
- Potency [1]: 8.33 µM (active)
- Z-AUC ([2]; PEO1 parental Z-AUC): -0.983
- Z-AUC ([2]; PEO4 Z-AUC): -1.45
- Z-AUC [2]: 0.111 (inactive)

Compound: CC1(C)CC[C@]2(NC(=O)C(C)(F)F)CC[C@]3(C)[C@H](C(=O)C=C4[C@@]5(C)C=C(C#N)C(=O)C(C)(C)[C@@H]5CC[C@]43C)[C@@H]2C1
- Potency [1]: 9.34 µM (active)
- Potency [2]: 1.38 µM (active)
- Z-AUC ([2]; PEO1 parental Z-AUC): -1.7
- Z-AUC ([2]; PEO4 Z-AUC): -2.21
